We go through five molecules from PubChem BioAssay.

Activity calls are given as the source filed them.

Assay [1] can be described thus: small molecules captured by biotinylated probe aFSTL3 – biochemical, small-molecule microarray, fluorescence 635/667, stem cell growth factor project, primary screen (AID 1064).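 Further: measures binding of the biotinylated anti-FSTL3 antibody to printed compounds.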 The following applies: higher = more signal.
A short description of assay [2]: binders from COS7 lysate, DM2A8 probe, primary screen, torsin A project, cell lysate, small-molecule microarray, fluorescence 635/667 (AID 1065). The conditions noted are these: higher = more signal, COS7 lysate expressing mutant human TOR1A.
The nature of assay [3]: small molecules captured by biotinylated probe aFGF2 – biochemical, small-molecule microarray, fluorescence 635/667, stem cell growth factor project, primary screen (AID 1067).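 Further: measures binding of biotinylated aFGF2 protein to printed compounds on slides; z-score merges feature fluorescence and signal-to-noise across triplicate slides.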 The following applies: higher = more signal.
Assay [4] is described as follows: small molecules captured by biotinylated probe aFGF10 – biochemical, small-molecule microarray, fluorescence 635/667, stem cell growth factor project, primary screen (AID 1071).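 Further: score merges 667 nm spot intensity and signal to noise from triplicate slides.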 The following applies: higher = more signal.
Assay [5] has as its target Neurogenic locus notch homolog protein 2 (Homo sapiens) (UniProt Q04721). Nature of the assay: small molecules binding Notch2 protein – biochemical, small-molecule microarray, 635 nm fluorescence, stem cell growth factors, primary screen (AID 1073). The conditions noted are these: higher = more signal.
Assay [6] concerns the target Pro-neuregulin-1, membrane-bound isoform (Homo sapiens) (UniProt Q02297). Nature of the assay: small molecules binding neuregulin-1 protein – biochemical, small-molecule microarray, fluorescence 635/667, psychiatric disease protein project, primary screen (AID 1075).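 Further: score combines 667 nm spot fluorescence with signal to noise.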 The following applies: NRG1 binding, 635 nm fluorescence, higher = more signal.
The subject of assay [7] is Neuregulin-1 EGF-like domain. Nature of the assay: small molecules binding NRG1 EGF domain – biochemical, small-molecule microarray, 635 nm fluorescence, primary screen (AID 1081).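 Further: binding of the protein to compounds printed on small-molecule microarray slides.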 The conditions noted are these: higher = more signal.
The nature of assay [8]: FRG1 expression reporter modulators in myotubes – cell-based, C2C12 myotubes, firefly/Renilla luciferase, luminescence, FRG1 inhibition for FSHD, primary screen (AID 1084). The following applies: FRG1 promoter luciferase, higher = more signal, called active from +8 up or from −8 down.
A short description of assay [9]: small molecules captured by biotinylated probe aFST – biochemical, small-molecule microarray, fluorescence 635/667, stem cell growth factor project, primary screen (AID 1086).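 Further: score merges 667 nm fluorescence with signal-to-noise of each printed compound spot.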 The following applies: higher = more signal.
The nature of assay [10]: binders of probe aHhip on microarray, primary screen, stem cell growth factor project, biochemical, small-molecule microarray, fluorescence 635/667 (AID 1087).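 Further: score merges spot fluorescence at 667nm with spot signal to noise ratio.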 The conditions noted are these: higher = more signal.
Assay [11] has as its system PRMT1 (protein arginine N-methyltransferase 1). The experiment in a line: small molecules binding arginine methyltransferase PRMT1 – biochemical, small-molecule microarray, 635 nm fluorescence, primary screen (AID 1088).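 Further: binding of Prmt1 protein to compounds spotted on small-molecule microarray slides.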 The following applies: higher = more signal.
Assay [12] in a line: growth effects on S. cerevisiae YJM789 – YJM789 clinical isolate, OD600, 24 h, basal, primary screen (AID 1089).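 Further: growth of clinical yeast isolate S. cerevisiae YJM 789 seeded 1000 cells per well; test concentration not given here.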 The following applies: higher = more signal, called active from +8 up or from −8 down.
The nature of assay [13]: S. pombe growth modifiers, basal conditions – strain 972, OD600, 24 h, no modulator, primary screen (AID 1090).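 Further: basal condition with compound alone and no growth modifier present; test concentration not given here.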 The conditions noted are these: S. pombe 972 growth, higher = more signal, called active from +8 up or from −8 down.
Assay [14] is described as follows: budding yeast growth modifiers under rapamycin – strain BY4716, OD600, 96 h, primary screen (AID 1091). Further: test concentration not given here. The conditions noted are these: S. cerevisiae BY4716 + rapamycin, higher = more signal, called active from +8 up or from −8 down.
Assay [15] concerns the target Torsin-1A-interacting protein 2 (Homo sapiens) (UniProt Q8NFQ8). Nature of the assay: small molecules binding lysate-expressed LULL1 – cell lysate, human LULL1 lysate, 635/667 nm fluorescence, primary screen (AID 1092).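 Further: probe is lysate of COS7 cells overexpressing human LULL1; score merges per-feature 667 nm fluorescence with signal-to-noise.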 The following applies: small-molecule microarray, hLULL1 lysate binding, 635 nm fluorescence; higher = more signal.
The nature of assay [16]: optical density change of DRC41 E. coli – strain DRC41, OD650, 24 h, E. coli filamentation project, primary screen (AID 1093).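 Further: MC1000 strain lacking acrAB efflux and sulA so SOS filamentation is blocked; test concentration not given here.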 The following applies: E. coli DRC41 growth, higher = more signal, called active from +8 up or from −8 down.
Assay [17] in a line: probe aLefty2 binding to arrayed compounds – biochemical, biotinylated probe, 635/667 nm fluorescence, primary screen (AID 1094).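 Further: score merges spot fluorescence near 667 nm with spot signal-to-noise ratio.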 The conditions noted are these: small-molecule microarray, higher = more signal.
Assay [18] has as its system Noggin (protein binding on small-molecule microarray). The experiment in a line: small molecules binding Noggin protein – biochemical, 635/667 nm fluorescence, primary screen (AID 1095).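 Further: score merges 667 nm feature fluorescence with signal to noise over triplicate slides.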 The conditions noted are these: 635 nm fluorescence, higher = more signal.
Assay [19] has as its target Neurogenic locus notch homolog protein 3 (Homo sapiens) (UniProt Q9UM47). Nature of the assay: small molecules binding NOTCH3 protein – biochemical, 635/667 nm fluorescence, primary screen (AID 1096). The following applies: small-molecule microarray, 635 nm fluorescence, higher = more signal.
Assay [20] is described as follows: probe aEGFR binding to arrayed compounds – biochemical, biotinylated probe, 635/667 nm fluorescence, primary screen (AID 1097).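 Further: probe is a biotinylated anti-EGFR antibody binding compounds printed on slides; score combines fluorescence near 667 nm and signal to noise of each spot.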 The following applies: small-molecule microarray, higher = more signal.

Pro-neuregulin-1, membrane-bound isoform (Homo sapiens), sequence (Q02297 whole entry, looked up, the tested form may be a part, canonical isoform): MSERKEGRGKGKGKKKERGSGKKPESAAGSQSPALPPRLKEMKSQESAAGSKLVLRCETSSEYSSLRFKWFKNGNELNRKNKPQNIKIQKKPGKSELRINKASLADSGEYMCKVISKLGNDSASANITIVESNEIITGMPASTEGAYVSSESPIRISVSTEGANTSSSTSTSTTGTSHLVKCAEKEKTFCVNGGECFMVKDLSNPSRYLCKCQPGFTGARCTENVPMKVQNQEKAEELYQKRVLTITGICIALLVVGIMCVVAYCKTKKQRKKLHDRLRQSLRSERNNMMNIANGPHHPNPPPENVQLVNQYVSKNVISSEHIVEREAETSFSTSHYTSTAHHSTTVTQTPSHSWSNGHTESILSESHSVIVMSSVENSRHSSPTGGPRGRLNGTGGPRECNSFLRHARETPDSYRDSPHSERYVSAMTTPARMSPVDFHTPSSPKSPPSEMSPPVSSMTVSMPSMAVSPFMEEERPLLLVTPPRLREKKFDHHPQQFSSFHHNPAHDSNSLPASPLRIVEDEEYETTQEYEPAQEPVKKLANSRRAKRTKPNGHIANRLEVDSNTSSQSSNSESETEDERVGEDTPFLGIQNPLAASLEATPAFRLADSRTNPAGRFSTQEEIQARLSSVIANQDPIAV
Torsin-1A-interacting protein 2 (Homo sapiens), sequence (Q8NFQ8 whole entry, looked up): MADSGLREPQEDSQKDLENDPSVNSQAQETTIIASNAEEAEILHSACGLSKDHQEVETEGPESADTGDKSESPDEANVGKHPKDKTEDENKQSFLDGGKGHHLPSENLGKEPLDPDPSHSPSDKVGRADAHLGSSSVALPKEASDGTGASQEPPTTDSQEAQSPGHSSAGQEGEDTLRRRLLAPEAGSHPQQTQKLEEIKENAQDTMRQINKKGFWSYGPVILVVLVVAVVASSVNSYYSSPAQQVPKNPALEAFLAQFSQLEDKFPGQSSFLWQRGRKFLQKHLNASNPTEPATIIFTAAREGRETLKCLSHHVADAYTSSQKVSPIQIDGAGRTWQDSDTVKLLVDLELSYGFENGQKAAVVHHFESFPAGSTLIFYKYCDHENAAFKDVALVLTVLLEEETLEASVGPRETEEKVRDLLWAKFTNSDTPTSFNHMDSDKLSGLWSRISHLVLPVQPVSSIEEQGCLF
Neurogenic locus notch homolog protein 2 (Homo sapiens), sequence (Q04721 whole entry, looked up, canonical isoform): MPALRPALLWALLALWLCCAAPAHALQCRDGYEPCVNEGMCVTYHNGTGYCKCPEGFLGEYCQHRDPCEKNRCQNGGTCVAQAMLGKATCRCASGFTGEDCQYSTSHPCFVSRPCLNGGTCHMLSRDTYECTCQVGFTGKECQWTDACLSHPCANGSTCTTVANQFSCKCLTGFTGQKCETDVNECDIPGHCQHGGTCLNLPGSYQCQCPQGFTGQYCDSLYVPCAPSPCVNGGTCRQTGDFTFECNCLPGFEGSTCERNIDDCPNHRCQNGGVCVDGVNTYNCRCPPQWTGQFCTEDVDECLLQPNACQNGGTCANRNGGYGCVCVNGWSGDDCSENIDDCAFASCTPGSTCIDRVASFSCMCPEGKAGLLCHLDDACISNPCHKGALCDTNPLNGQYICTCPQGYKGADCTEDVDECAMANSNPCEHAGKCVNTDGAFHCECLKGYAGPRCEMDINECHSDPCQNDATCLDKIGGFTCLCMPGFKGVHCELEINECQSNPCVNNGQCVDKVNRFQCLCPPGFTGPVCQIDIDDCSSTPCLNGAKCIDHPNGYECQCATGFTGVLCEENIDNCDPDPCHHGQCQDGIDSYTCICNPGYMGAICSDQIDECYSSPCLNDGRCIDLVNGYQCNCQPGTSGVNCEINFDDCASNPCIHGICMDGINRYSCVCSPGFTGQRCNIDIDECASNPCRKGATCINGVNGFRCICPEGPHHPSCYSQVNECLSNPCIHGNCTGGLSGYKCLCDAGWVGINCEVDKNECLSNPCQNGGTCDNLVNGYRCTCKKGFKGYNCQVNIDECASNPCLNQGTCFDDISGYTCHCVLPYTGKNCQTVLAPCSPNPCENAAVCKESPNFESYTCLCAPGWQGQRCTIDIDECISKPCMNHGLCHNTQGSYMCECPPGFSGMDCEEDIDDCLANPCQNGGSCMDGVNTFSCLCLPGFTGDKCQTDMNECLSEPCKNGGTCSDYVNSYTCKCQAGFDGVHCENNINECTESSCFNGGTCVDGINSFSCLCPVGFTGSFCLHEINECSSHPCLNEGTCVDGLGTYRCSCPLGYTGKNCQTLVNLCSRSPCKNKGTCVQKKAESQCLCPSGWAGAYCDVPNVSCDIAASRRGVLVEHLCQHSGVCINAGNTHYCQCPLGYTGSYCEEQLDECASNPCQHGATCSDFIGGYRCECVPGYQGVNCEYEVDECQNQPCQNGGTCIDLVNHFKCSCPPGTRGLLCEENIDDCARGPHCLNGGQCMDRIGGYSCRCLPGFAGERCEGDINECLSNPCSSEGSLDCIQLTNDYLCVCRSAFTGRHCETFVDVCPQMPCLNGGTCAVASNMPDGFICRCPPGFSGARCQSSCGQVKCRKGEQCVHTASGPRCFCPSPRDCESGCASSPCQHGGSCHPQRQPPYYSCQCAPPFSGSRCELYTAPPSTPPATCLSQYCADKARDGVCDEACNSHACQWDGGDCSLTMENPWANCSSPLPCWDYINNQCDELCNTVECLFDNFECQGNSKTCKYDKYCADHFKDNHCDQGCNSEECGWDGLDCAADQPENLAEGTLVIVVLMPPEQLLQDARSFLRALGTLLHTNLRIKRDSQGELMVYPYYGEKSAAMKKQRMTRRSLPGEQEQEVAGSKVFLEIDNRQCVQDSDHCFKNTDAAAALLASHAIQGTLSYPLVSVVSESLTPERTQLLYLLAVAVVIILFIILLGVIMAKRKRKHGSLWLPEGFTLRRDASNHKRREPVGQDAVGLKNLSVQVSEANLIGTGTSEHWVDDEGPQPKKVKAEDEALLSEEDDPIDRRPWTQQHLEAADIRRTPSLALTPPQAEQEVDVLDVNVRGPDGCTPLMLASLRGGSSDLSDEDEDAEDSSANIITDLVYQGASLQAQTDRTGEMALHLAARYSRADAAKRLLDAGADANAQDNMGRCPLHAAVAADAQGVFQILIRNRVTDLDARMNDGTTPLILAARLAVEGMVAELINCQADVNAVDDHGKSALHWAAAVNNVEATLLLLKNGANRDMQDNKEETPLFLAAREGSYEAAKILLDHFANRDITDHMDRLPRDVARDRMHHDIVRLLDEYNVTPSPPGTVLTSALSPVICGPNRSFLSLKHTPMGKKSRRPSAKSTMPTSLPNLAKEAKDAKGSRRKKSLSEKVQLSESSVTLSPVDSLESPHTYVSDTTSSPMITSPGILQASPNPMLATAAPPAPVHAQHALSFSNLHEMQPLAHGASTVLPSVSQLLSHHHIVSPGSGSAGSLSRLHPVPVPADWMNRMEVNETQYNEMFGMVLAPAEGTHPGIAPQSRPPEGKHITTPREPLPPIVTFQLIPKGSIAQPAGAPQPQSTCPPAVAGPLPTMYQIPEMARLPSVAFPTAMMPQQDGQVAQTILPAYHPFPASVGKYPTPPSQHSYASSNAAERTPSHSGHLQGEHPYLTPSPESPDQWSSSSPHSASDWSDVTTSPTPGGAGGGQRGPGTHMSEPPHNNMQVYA

As to `CC(C)C[C@@H]1NC(=O)[C@@H]2C[C@H](C(=O)NCc3ccc(F)cc3)[C@H](c3cccc(OCCO)c3)N2C1=O`, the composite z-score in assay [1] was 0.0163; in [2], 0.297; in [3], -0.0861; in assay [4], 0.362; in assay [5], -0.575; in assay [6], -0.0212. Also, the composite z-score is 1.32 in assay [7]; -0.405 in assay [9]; -0.236 in [10]; 1.38 in assay [11]; 2.14 in assay [15]; -0.0674 in assay [17]. In addition, the composite z-score in assay [18] was 0.572; in [19], 0.552; in assay [20] it was -0.147. The z-score in [8] was -0.148 (inactive); in assay [12], -1.84 (inactive); in assay [13], -0.161 (inactive); in assay [14], -0.425 (inactive); in [16], 1.64 (inactive).
For `OCCCC1=CC(c2cccs2)N(Cc2cc3c(cc2Br)OCO3)CC1` (stereo not given), the composite z-score in [1] was 0.235; in assay [2], 0.457; in assay [3] it was -0.124; in [4] it was -0.0316; in [5], -0.242; in assay [6] it was 0.775. For the same molecule, the composite z-score is 1.04 in [7]; -0.0026 in assay [9]; -0.206 in assay [10]; 0.591 in [11]; 1.17 in [15]; 0 in assay [17]. In addition, the composite z-score in assay [18] was 0.915; in assay [19], 0.208; in [20], -0.0304. For the same molecule, the z-score in assay [8] is -1.86 (inactive); in [12], -0.678 (inactive); in [13] it was -1.05 (inactive); in assay [14], -0.274 (inactive); in [16] it was -0.414 (inactive).
Regarding `Cc1ccc(S[C@]2(C(=O)O)CC(=O)N(C(C)C)[C@@H]2c2ccc(CO)cc2I)cc1`, the composite z-score in assay [1] is 1.83; in assay [2], 1.16; in [3] it was 0.0477; in assay [4], -0.0395; in assay [5], 0.175; in [6], 1.89. For the same molecule, the composite z-score in assay [7] is 1.16; in assay [9], 1.33; in [10], -0.148; in assay [11], 1.55; in [15], 2.21; in [17] it was 0.122. In addition, the composite z-score was -0.0137 in [18], 0.271 in assay [19] and 0.0255 in [20]. The z-score is -0.974 (inactive) in assay [8]; -2.31 (inactive) in [12]; -2.85 (inactive) in assay [13]; 1.55 (inactive) in [14]; 3.25 (inactive) in assay [16].
As to `O=C(CS)NCCCCCCNC(=O)[C@@H]1C[C@@H]2C(=O)NCC(=O)N2[C@@H]1c1cccc(OCCO)c1`, the composite z-score in assay [1] was 0.35; in assay [2] it was 0.024; in assay [3] it was -0.0768; in [4] it was -0.294; in [5], -0.599; in assay [6], 0.668. Also, the composite z-score in assay [7] is 1.46; in assay [9] it was -0.528; in assay [10], -0.274; in [11] it was 1.01; in [15] it was 3.09; in [17], -0.327. Also, the composite z-score was -0.07 in assay [18], 0.188 in assay [19] and -0.0662 in [20]. Moreover, the z-score in assay [8] is 0.688 (inactive); in [12], 0.309 (inactive); in [13], 0.156 (inactive); in assay [14], 0.616 (inactive); in [16] it was 0.456 (inactive).
With `C=CC[C@@]1(C(=O)NCCN2CCOCC2)N=C(c2ccc(OCCCO)cc2)O[C@@H]1c1ccccc1N=[N+]=[N-]`, the composite z-score in assay [1] was 1.4; in assay [2], -0.355; in assay [3] it was -0.119; in [4] it was 0.686; in assay [5], 0.322; in [6], 1.37. The composite z-score in assay [7] was 1.03; in assay [9], 0.803; in assay [10] it was -0.0645; in assay [11], 0.513; in assay [15] it was 2.03; in assay [17], 0.293. Moreover, the results for the composite z-score in [18], in assay [19] and in assay [20] were 0.26, -0.483 and 0.38, respectively. The z-score is 2.98 (inactive) in assay [8]; 0.658 (inactive) in [12]; -0.211 (inactive) in [13]; 0.408 (inactive) in assay [14]; -0.0403 (inactive) in assay [16].
